# Only some compounds are listed: those with a hit (about 11% of all), similar ones and a draw of the others.
# NPR1 antag – human Npr1 receptor antagonism; P16066; HEK293 hNpr1 GloSensor cGMP, ANP-stimulated luminescence; Potency, µM (highest dose often 46.3 µM), actives largely listed as inhibitors; actives 1.6% (n = 76,000); AID 1347048; calls by dose curve; note: nearly all actives have a fitted effect of over 60% in size
#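 HEK293 cells stably expressing human Npr1 and cGMP GloSensor pGS-40F, loaded 2 h with 2% GloSensor reagent, given compound 30 min at room temperature. Luminescence read before and 20 min after 0.1 nM hNppA.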
# HEK cytotox – cytotoxic compounds in HEK 293 cells. HEK 293 viability, ATP luminescence (CellTiter-Glo), 48-72 h. Potency, µM (series often up to 115 µM), usual class: inhibitors. actives 6.6% (n = 94,000). AID 1345083; note: nearly all actives have a fitted effect of over 60% in size
#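 ATP-coupled CellTiter-Glo luminescence served as viability read-out, recorded 10 min after reagent addition at room temperature. HEK 293 cells, 250 cells/well, had been incubated with pintool-transferred compound for 48 or 72 hr at 37 degree Celsius.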
# Luciferase inh – Photinus pyralis luciferase inhibition; P08659; purified P. pyralis luciferase, luminescence, biochemical; Potency, µM (top dose mostly 115 µM), actives largely listed as inhibitors; actives 2.5% (n = 76,000); AID 1347043; note: nearly all actives have a fitted effect of over 65% in size
# Target sequence (P08659 whole entry, looked up): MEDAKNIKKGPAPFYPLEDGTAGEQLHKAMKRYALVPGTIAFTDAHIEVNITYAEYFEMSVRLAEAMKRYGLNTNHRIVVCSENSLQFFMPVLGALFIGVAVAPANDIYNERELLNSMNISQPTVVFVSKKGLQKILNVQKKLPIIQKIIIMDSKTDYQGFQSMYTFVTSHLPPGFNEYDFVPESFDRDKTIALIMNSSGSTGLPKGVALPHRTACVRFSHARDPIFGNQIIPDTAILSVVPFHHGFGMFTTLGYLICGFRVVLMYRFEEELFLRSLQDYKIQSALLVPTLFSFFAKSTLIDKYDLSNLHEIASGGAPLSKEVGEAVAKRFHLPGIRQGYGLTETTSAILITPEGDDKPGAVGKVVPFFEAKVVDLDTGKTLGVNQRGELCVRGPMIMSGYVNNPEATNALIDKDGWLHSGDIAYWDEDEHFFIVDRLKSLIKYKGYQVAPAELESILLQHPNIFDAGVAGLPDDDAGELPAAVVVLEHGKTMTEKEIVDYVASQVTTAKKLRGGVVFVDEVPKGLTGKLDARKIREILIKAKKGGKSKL
#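 Inhibitors were tested against purified firefly luciferase in a biochemical, low-substrate format (both substrates at 10uM) and luminescence measured with a CCD imager.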
# NIH3T3 tox – NIH 3T3 cell cytotoxicity | NIH 3T3 viability, CellTiter-Glo ATP luminescence, 48-72 h | Potency, µM (doses to about 96.7 µM), hits mostly inhibitors | actives 4.3% (n = 94,000) | AID 1345082; note: nearly all actives have a fitted effect of over 55% in size
#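 ATP-dependent luminescence (CellTiter-Glo) served as the viability signal for NIH 3T3 cells treated with compound for 48 or 72 hr at 37 °C.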
# Hits are given with their value; n = inactive; u = inconclusive; x = not tested or not shown. Unless noted, calls come from the whole dose curve; as a rule, active = well fitted curve in the direction sought with a large enough effect; inconclusive = small, poorly fitted or top-dose-only effect, or another doubt; inactive = no such curve, though single readings can be large; an effect the other way counts as inactive or inconclusive.
SMILES,NPR1 antag,HEK cytotox,Luciferase inh,NIH3T3 tox
Cc1cccc(-c2cnc3n[nH]c(-c4ccccc4)c3n2)c1,n,71µM,n,u
CC(C)(C)c1ccc(-c2cc(C[C@H]3CNCC[C@H]3CC(=O)N3CCCCC3)no2)cc1,n,u,n,35.5µM
Cc1ccc(C)c(-c2cc3c(=O)n(CCNC(=O)c4ccc5ccccc5n4)ccn3n2)c1,n,35.5µM,n,u
CCC(C)NC(=O)CN1C(=O)NC2(CCC(C)CC2)C1=O (stereo not drawn),n,n,n,n
O=C(CNC(=O)c1cccc(-c2ccc(C(F)(F)F)cc2)c1)NCCC1CCCCC1,x,22.4µM,x,22.4µM
COc1ccc(-c2cc(-c3ccc4cn[nH]c4c3)cn3cncc23)cn1,n,u,u,45µM
O=C1Nc2ccc(-c3ccsc3)cc2C(=O)N2C[C@@H](NS(=O)(=O)c3ccc(F)cc3)C[C@@H]12,n,n,n,n
Cc1nnc(-c2cc(-c3cnn(C)c3)ccn2)n1C1CCCCC1,n,n,n,u
COCc1nnc(NC(=O)C2c3ccccc3C(=O)N(CC(C)C)C23CCCCC3)s1 (stereo not drawn),n,n,n,n
COc1ccccc1-c1[nH]nc2ncc(-c3cccc(O)c3)nc12,n,39.8µM,n,u
O=C(NCCN1CCOCC1)[C@H]1C[C@@H](O)[C@H](O)[C@@H]2N=C(Nc3ccc(-n4cccn4)cc3)S[C@@H]21,n,n,35µM,n
Cc1ccc(C2Cn3nnc(-c4noc(-c5ccccc5F)n4)c3CO2)cc1 (stereo not drawn),n,n,n,n
O=C(N[C@@H]1CN(Cc2ccccc2)C[C@H]1CO)c1cn[nH]c1,n,n,n,n
CC(C)CCN1CCc2c(n(CCOc3ccccc3)n(-c3ccccc3)c2=O)C1,n,u,n,100µM
CC(=O)Nc1ccc(NC[C@@H]2C=C(C)[C@H](Cc3nnc(C)o3)C[C@H]2C(C)C)cn1,n,112µM,n,n
O=C(CCc1nnn2c1CN(C(=O)c1nccc3ccccc13)CC2)N1CCCC1,x,n,x,n
Cc1nnc(CN2CCC3(C2)C(=O)N(C)C(=O)N3C)o1 (stereo not drawn),x,n,x,n
CC(C)Cn1c(=O)c(C(=O)N2CCN(C(=O)Nc3ccccc3)CC2)nc2cccnc21,x,n,x,n
CN1CCN(c2ccc3ncc(Nc4ccccc4F)n3n2)CC1,n,112µM,n,u
COc1cccc(NC(=O)N[C@H]2CCN(C(=O)c3cccn3C)[C@@H]2C(=O)N[C@H](Cc2ccccc2)C(N)=O)c1,n,n,n,n
O=C(Cn1cccc1-c1nc(-c2ccc(F)cc2)no1)Nc1ccc(F)cc1,n,u,n,u
COc1ccccc1-c1cc(C(=O)Nc2cccc(C(F)(F)F)c2)c2cnn(C)c2n1,x,14.1µM,x,u
CN(CCCn1ccnc1-c1cnc[nH]1)c1ccccc1,n,u,n,u
Cc1cc(-c2cnc3n[nH]c(-c4ccccc4)c3n2)ccn1,n,u,n,u
CCNCc1ccc(-c2ccc(Cl)cc2)o1,n,u,n,u
SMILES,NPR1 antag,HEK cytotox,Luciferase inh,NIH3T3 tox
Cc1ccccc1C(=O)N(C)Cc1ccc(-c2ccccc2)cc1,u,u,n,50µM
Cn1ccc2c(C(=O)NCc3cccnc3)nc(-c3cccc(O)c3)cc21,n,u,n,u
COC(=O)[C@@H]1Cc2ncn(Cc3ccc(OC)cc3)c2CN1S(=O)(=O)c1ccc(F)cc1,n,n,n,79.4µM
Cc1cc(C)cc(-c2[nH]nc3ncc(-c4ccsc4)nc23)c1,n,u,n,25µM
COc1ccc(-c2cc(C(=O)NCc3c(C)cc(C)[nH]c3=O)c3c(c2)N(C(C)C)CCO3)cc1,n,28µM,n,u
COc1ccc(CC(=O)NC2CCCc3c2[nH]c2c(Cl)cccc32)cc1 (stereo not drawn),n,u,n,25.1µM
Cn1ccc(NC(=O)C(C)(C)Oc2nn(CC3CC3)c3ccc(CN4CCCC4)cc23)n1,n,u,n,n
COc1ncc(-c2cc(C(=O)NCc3cccnc3)c3c(c2)N(C)CCO3)cn1,n,n,n,45µM
Cc1ccc(C2=NC3(CCN(C(=O)c4ccsc4)CC3)ON2)cc1,n,n,40µM,n
NCCCCC(=O)N1CCOc2c(O)cc(-c3csc4ccccc34)cc2C1,n,32µM,n,40µM
Cc1ccc(-c2cn3c(n2)N(C(=O)c2cnn4cccnc24)CCC3)cc1,n,79µM,n,n
O=C(NC1CCCN(c2cc(-c3ccc(Cl)cc3)[nH]n2)C1)c1ccc2c(c1)OCO2 (stereo not drawn),n,44.7µM,u,u
O=C(N[C@H]1CCN2C(=O)c3cc(-c4ccsc4)ccc3NC(=O)[C@H]12)c1cccs1,n,u,n,u
CN1Cc2nc(NCc3ccccc3)ccc2OCC1=O,u,u,n,u
CC(C)NC(=O)c1cc(-c2ccsc2)c2nncn2n1,x,n,x,n
Cn1ncc2c(C(=O)NC3CC3)cc(-c3ccc(Cl)cc3)nc21,x,u,x,79.4µM
O=[S+]([O-])(NC1CCN(c2ccnc3ccnn23)CC1)c1cccc(C(F)(F)F)c1,x,45µM,x,u
Cc1cc(C)cc(C(=O)N2CCN(c3cc(-c4ccc(Cl)cc4)[nH]n3)CC2)c1,u,40µM,n,40µM
CN1CC(=O)N(c2ccc(Cl)cc2)Cc2c(NCCCc3ccccc3)ncnc21,n,u,39.8µM,31.6µM
O=C(c1cccc(Cl)c1)N1CCC2(CC1)NC(=O)N(c1ccccc1Cl)N2,n,u,n,u
O=C(NCc1ccccc1)c1ccccc1OC1CN(Cc2ccncc2)C1,n,40µM,n,u
O=C(Nc1ccccc1)O[C@@H]1CO[C@H]2[C@@H]1OC[C@@H]2n1nnnc1SC1CCCC1,u,u,n,n
COCCN1Cc2nc(Nc3ccccc3F)ccc2OCC1=O,n,u,n,n
CC(C)(C)C(=O)N1CCC2(CC1)NCCc1c2[nH]c2ccccc12,n,u,n,n
COc1ccc(Nc2ccnc(N3CCC(C(=O)N4CCC(c5ccccc5)CC4)CC3)n2)cc1,x,13µM,x,20µM
Cc1c(-c2ccccc2)[nH]c2c(CNC(=O)CN3C(=O)CNC3=O)cc(Cl)cc12,n,u,10µM,u
COC1CCN(C(=O)COc2ccccc2)CC(=O)N(C)c2ccccc21 (stereo not drawn),x,n,x,u
O=C(NCC1CC1)C1CCc2nnc(C3CC3)n21 (stereo not drawn),x,n,x,n
CN(C)c1cccc(-c2cnc(Nc3cccnc3)c3c2CCO3)c1,u,63µM,40µM,50µM

# Screening results deposited in PubChem BioAssay by National Center for Advancing Translational Sciences (NCATS).
